An excerpt weighted towards active compounds, which were near 17% of everything screened.
HT1080-NT tox: kills 2HG-producing HT-1080-NT fibrosarcoma cells; HT-1080-NT fibrosarcoma viability, CellTiter-Glo ATP luminescence, 48 h; Potency, µM (doses to about 46.1 µM), for the others: at the highest dose activity, negative = less viability, usual class: cytotoxic; 360,000 compounds, 1.6% hits;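 note: NT is the 2HG producing partner of a matched IDH1 knockdown line; 0% = DMSO-treated cells and -100% = media-only wells without cells; nearly all actives have a fitted effect of over 55% in size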
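Read-out is CellTiter-Glo luminescence after 10 minutes at room temperature, following 48 hours' compound treatment of HT-1080-NT cells (750 cells/well, RPMI, 5% FBS, 37 degrees C).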
DT40 TDP1 no CPT: qHTS for Inhibitors of human tyrosyl-DNA phosphodiesterase 1 (TDP1): qHTS in cells in absence of CPT; DT40 Tdp1-/- hTDP1 cells, no CPT, ATP luminescence, 48 h; Potency, µM (titrated, usually from 46.2 µM), inactives show at the top dose activity change, negative = growth inhibition, hits mostly inhibitors; 420,000 compounds, 15% hits; note: % is set by controls: 0 for no effect and ±100 for the full control effect; nearly all actives have a fitted effect of over 55% in size
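Readout: luminescence from CellTiter-Glo after 30 min in the dark at RT. Cells: DT40 Tdp1-/- with stable hTDP1, 400/well. Exposure: compounds alone, ≥48 hr, 37 °C.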
TGFb inhibitor: blocks TGF-b signaling | HepG2 CAGA-GFP TGF-b/SMAD3 reporter, GFP fluorescence, 18 h; TGF-beta stimulated, 500 pg/mL final | Potency, µM (highest dose often 46.1 µM), for inactives: at the highest dose activity, negative = inhibition, most hits filed as inhibitors | 410,000 compounds, 1.2% hits | AID 588855; note: % is set by controls: 0 for no effect and ±100 for the full control effect; nearly all actives have a fitted effect of over 65% in size
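TGF-beta reporter screen: HEPG2 CAGA-GFP, 1% FBS, 500 pg/mL TGF-beta final, 18 h; per-cell GFP summed per well; curves fitted and categorized by class.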
HepG2 tox: HepG2 cytotoxicity, counter-screen for TGF-b inhibitors. 410,000 compounds, 0.76% hits. HepG2 CAGA-GFP viability, ATP luminescence, 18 h. AID 588856. Potency, µM (highest dose often 46.1 µM), without a hit: at the highest dose activity change, negative = cytotoxicity, usual class: cytotoxic
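CellTiter-Glo luminescence gave cytotoxicity after 18 hours at 37 degrees C. The cells were HepG2 CAGA-GFP in 1% FBS DMEM, stimulated with 500 pg/mL TGF-beta after compound addition. %Activity was normalised to no-cell wells (complete cell-killing) and DMSO (no toxicity), and curves were fitted and classified.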
DT40 TDP1 CPT: DT40-hTDP1 cell growth loss with CPT. chicken DT40 Tdp1-/-;hTDP1 cells + 20 nM CPT, ATP luminescence, 48 h. Potency, µM (series often up to 46.2 µM), for the others: at the top dose activity change, negative = growth inhibition, usual class: inhibitors. 420,000 compounds, 12% hits; note: % is set by controls: 0 for no effect and ±100 for the full control effect; nearly all actives have a fitted effect of over 55% in size
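Chicken DT40 Tdp1-/- cells complemented with human TDP1, 400 cells/well, exposed to compounds plus 20 nM camptothecin for at least 48 h at 37 C; viability read as ATP content by CellTiter-Glo luminescence.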
HT1080 IDH1KD tx: kills HT-1080 cells with IDH1 knockdown; HT-1080 IDH1 knockdown viability, ATP luminescence, 48 h; Potency, µM (titrated, usually from 46.1 µM), for the others: at the top dose activity, negative = toxicity, hits mostly cytotoxic; 360,000 compounds, 2% hits; AID 686971;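 note: 0% = DMSO wells and -100% = cell-free medium wells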
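Assay cells: HT-1080 with IDH1 knockdown, 750 per well, RPMI/5% FBS. Exposure: 48 h at 37 °C following 2 h pre-incubation. Read: CellTiter-Glo luminescence; fitted concentration-response, curve class assigned.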
The depositor's hits bear a star; ? = inconclusive; · = no result given; [ ] = remark or other dose. Calls come from the whole dose curve; as a rule, active = well fitted curve in the direction sought with a large enough effect; inconclusive = small, poorly fitted or top-dose-only effect, or another doubt; inactive = no such curve, though single readings can be large; an effect the other way counts as inactive or inconclusive. Potency is the fitted concentration of half-maximal effect.

SMILES	HT1080-NT tox	DT40 TDP1 no CPT	TGFb inhibitor	HepG2 tox	DT40 TDP1 CPT	HT1080 IDH1KD tx
CCCn1c2c(c(O)c(C(=O)Nc3nccs3)c1=O)CCCC2	13%	?	0%	10%	6%	7%
Cc1ccc(NC(=O)c2c(NC(=O)Cc3ccccc3)sc3c2CCCC3)cc1	·	?	6%	-10%	?	·
COc1ccccc1NC(=S)NCCc1ccccc1	-3%	21µM*	?	-22%	-4%	-2%
Cc1cc(C)c2nc(N(CCCN(C)C)C(=O)c3ccc(S(=O)(=O)N4CC(C)OC(C)C4)cc3)sc2c1 (configuration not stated)	-15%	21µM*	11%	-3%	16µM*	-29%
COc1cc(C(=O)O)c([N+](=O)[O-])c(OC)c1OC	0%	10%	26%	35%	0%	5%
Cc1ccc(S(=O)(=O)N2CCN(S(=O)(=O)c3ccccc3Br)CC2)cc1	10%	-27%	-6%	-2%	?	8%
Cc1c(Cl)cccc1NC(=O)Nc1ccccc1C(N)=O	-11%	6.5µM*	3%	-1%	4.1µM*	-1%
CN(c1nnc(NC(=O)Nc2ccc(Br)cc2)s1)C1CCCCC1	·	15µM*	-20%	-1%	?	·
Cc1ccccc1-c1nc2scc(CCNC(=O)c3ccco3)n2n1	·	?	-1%	-6%	?	·
CCCCCOc1ccc(Cn2c(=O)oc3ccccc32)cc1	·	-13%	-10%	-2%	-13%	·
CC(C)COc1ccc(C(=O)Nc2scc(-c3ccc(Cl)cc3Cl)c2C(N)=O)cc1	18%	9.2µM*	-4%	-1%	16µM*	8%
CC(C)(C)n1ncc2c(=O)n(Cc3cc(C(F)(F)F)ccc3Cl)cnc21	·	·	6%	-17%	·	·
CCN(CC1CCCN(CCc2cccc(F)c2)C1)C(=O)c1ccoc1C (configuration not stated)	-8%	-26%	-7%	-12%	-23%	1%
CCCN1CCC(=O)N([C@H](COc2ccccc2)c2ccccc2)CC1	1%	21µM*	?	-20%	?	0%
Cc1cc(=O)oc2cc(OCC(=O)N/N=C/c3ccccc3O)ccc12	-26%	-32%	11%	-9%	-5%	-11%
CCc1nc2cc(C(=O)N(C)C3CCOC3)cc(NC(=O)c3ccccc3OC)c2n1C (configuration not stated)	·	-19%	·	·	-3%[9.04 µM]	·
Cc1nc2ncccn2c1-c1csc(Nc2ccc(O)cc2)n1	-6%	5.2µM*	-10%	-14%	?	?
Cc1cc2nc(-c3ccc(C#N)cc3)c(Cc3cccc(F)c3)n2c(C)c1Br	-22%	15µM*	?	-13%	18µM*	-28%
COc1cccc(-c2nc(N3CCN(C)CC3)c3ccccc3n2)c1O	-24%	16µM*	?	-25%	-110%	15µM*
CCCCN1C(=O)C(CC(=O)NCc2ccco2)CC(C(=O)N(CC)CC)=C1C (configuration not stated)	7%	-7%	13%	7%	-8%	20%
Cc1ccccc1C(=NCCCN(C)C)c1ccccc1C	-3%	-27%	7%	-8%	5%	-4%
CC1CCc2c(sc(NC(=O)Cn3nnc(-c4ccc(C(F)(F)F)cc4)n3)c2C#N)C1 (configuration not stated)	·	1%	9%	1%	-7%	·
COC(=O)C(NC(=O)COc1ccccc1)(Nc1nc2c(s1)CCCC2)C(F)(F)F (configuration not stated)	3%	?	-5%	-20%	-12%	0%
CCn1c2c(c3cc(OCC(C)C)ccc31)CCCC2=O	-25%	21µM*	-15%	-20%	16µM*	-26%
COc1cccc(NC(=O)COC(=O)CCC(=O)c2cccs2)c1	1%	-7%	-9%	-2%	-8%	0%
SMILES	HT1080-NT tox	DT40 TDP1 no CPT	TGFb inhibitor	HepG2 tox	DT40 TDP1 CPT	HT1080 IDH1KD tx
CC(C)C(N)c1csc(Nc2ccc(S(C)(=O)=O)cc2)n1 (configuration not stated)	8%	0%	-22%	-16%	7%	3%
COCCNc1cc(-c2ccccc2C)ncn1	·	31%	·	·	8%	·
CCOC(=O)N1CCN(CCC(=O)Nc2ccc(C)cc2)CC1	16%	3%	2%	-1%	-9%	8%
CCCCCCCC(=O)N/N=C/c1ccc(Br)cc1	6%	15µM*	-11%	-33%	?	-27%
COc1ccc(C(=O)C2CCCN(S(=O)(=O)c3ccc(C(C)=O)cc3)C2)c(C)c1 (configuration not stated)	-2%	12µM*	-26%	-8%	16µM*	-12%
O=C(Nc1cc(C(F)(F)F)ccc1-n1cncn1)c1ccc([N+](=O)[O-])o1	4%	21µM*	?	-40%	10µM*	-6%
CCN1CCN(c2cc(C)c3cc(NC(=O)/C=C/c4cccc(OC)c4OC)ccc3n2)CC1	·	?	?	-77%	?	·
COc1cc(OC)c2c(c1)C(=O)OC2c1cc(OC)c(OC)cc1C (configuration not stated)	·	11µM*	-17%	-2%	?	·
Cc1ccc(CNCC(O)(c2ccc(F)cc2)c2ccc(F)cc2)cc1	-21%	?	?	-112%	21µM*	-17%
Cc1cccc(NC(=O)c2nc[nH]c2C(=O)Nc2ccccc2[N+](=O)[O-])c1	9%	2.9µM*	-3%	-7%	6.5µM*	0%
COc1cccc(/C=N/NC(=O)CNC(=O)C(c2ccccc2)c2ccccc2)c1O	?	5.8µM*	1%	-15%	7.3µM*	?
Cc1c(Cl)cccc1-n1ncc(C(=O)N2CCC(C)CC2)c1C1CCN(C(=O)OC(C)(C)C)CC1	·	21µM*	-7%	-30%	?	·
Cc1ccc(NS(=O)(=O)c2ccc3c(c2)CC(C)N3C(=O)C2CCC2)cc1Cl (configuration not stated)	·	10µM*	?	-18%	16µM*	·
Clc1ccc(OCCCN2CCCCC2)c(Br)c1	-15%	?	0%	-28%	?	-11%

Screening data deposited in PubChem by National Center for Advancing Translational Sciences (NCATS).
